Source: PubChem BioAssay (NCI)
Compounds without any hit were thinned out: in the full panel of roughly 79,000, 15% have a hit. Unmarked numbers belong to inactive results. Active and inactive are the calls of the source. Rule as the data show it: active = growth inhibition above about 70%; inactive = the rest.

Key:
[1] = NCI Yeast Anticancer Drug Screen. Data for the rad50 strain (AID 155);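 also: 0% = growth of vehicle-only cultures of the same strain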; settings: S. cerevisiae rad50 strain growth inhibition; at 50.0 µM; stronger effect = higher value
Method in brief: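 Inhibition values express reduced yeast growth in compound-treated cultures relative to vehicle-treated controls.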

[2] = NCI Yeast Anticancer Drug Screen. Data for the mec2-1 strain (AID 157); settings: S. cerevisiae mec2-1 strain, at 50.0 µM, stronger effect = higher value
Method in brief: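 Mutant yeast (mec2-1) grown with compound; growth inhibition relative to vehicle control reported.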

[3] = NCI Yeast Anticancer Drug Screen. Data for the sgs1 mgt1 strain (AID 161);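 also: 0% = growth of cultures given vehicle only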; settings: S. cerevisiae sgs1 mgt1 strain, at 50.0 µM, stronger effect = higher value
Method in brief: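 Compounds are added to genetically altered yeast, and growth is compared with cultures given vehicle alone to give percent inhibition.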

[4] = NCI Yeast Anticancer Drug Screen. Data for the cln2 rad14 strain (AID 165);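 also: 0% = growth equal to vehicle treated cultures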; settings: S. cerevisiae cln2 rad14 strain, at 50.0 µM, stronger effect = higher value
Method in brief: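 Readout is yeast growth inhibition versus vehicle-treated controls, using a strain with cln2 and rad14 alterations exposed to compound.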

[5] = NCI Yeast Anticancer Drug Screen. Data for the bub3 strain (AID 167); settings: S. cerevisiae bub3 mutant strain, at 50.0 µM, stronger effect = higher value
Method in brief: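 Steps: expose the mutant yeast strain to compound; grow alongside vehicle-treated cultures; measure growth; express inhibition against the vehicle cultures.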

[6] = NCI Yeast Anticancer Drug Screen. Data for the mlh1 rad18 strain (AID 175); settings: S. cerevisiae mlh1 rad18 strain growth inhibition; at 50.0 µM; stronger effect = higher value
Method in brief: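 Genetically defined yeast (DNA repair-deficient) exposed to compounds; growth inhibition determined relative to vehicle.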

Structure (SMILES)	growth inhibition [1]	growth inhibition [2]	growth inhibition [3]	growth inhibition [4]	growth inhibition [5]	growth inhibition [6]
Cc1cccc(-n2c(N)c(-c3nc4ccccc4[nH]3)sc2=S)c1	6.7%	-11.9%	13.4%	10.2%	3.4%	2.6%
Cc1ccc(S(=O)(=O)C23N=NC(C)(C)C2C2CCC3C2)cc1 (stereo not given)	-8.4%	-12%	1.1%	-59.2%	-50.3%	3.75%
CCC(=O)OCC1OC(Oc2ccc(N=Nc3ccccc3)cc2)C(OC(=O)CC)C(OC(=O)CC)C1OC(=O)CC (stereo not given)	18.9%	3.4%	34%	1.35%	12.9%	28.2%
CC1(C)CCNc2ccccc2S1	-0.55%	1.7%	2.05%	-25.9%	-11.1%	-14.6%
O=C(NC(=O)c1cc2cc(Br)cc(Br)c2oc1=O)Oc1ccccc1	24.9%	19.4%	14.1%	25.4%	-2.55%	13.1%
COc1ccc2nc3c(=O)[nH]c(=O)nc-3n(CC(O)C(O)C(O)CO)c2c1 (stereo not given)	24.9%	6.9%	16.1%	25.3%	10.9%	34.2%
COC(CCl)OC	3.75%	-18.6%	15.8%	10.3%	-9.7%	2.6%
CC(C)CCN(CCCNc1c2c(nc3ccc(Cl)cc13)CCCC2)CCC(C)C	-1.65%	-9.4%	-7.55%	-34.4%	-1.25%	4.95%
CC(O)C(c1ccc(N(C)C)cc1)c1ccc(N(C)C)cc1 (stereo not given)	-6.25%	3.1%	2.35%	-14.6%	6.05%	2.45%
CC(C)CCCC(C)C1CCC2(C)C3CCC4C(C)(C)C(OCC(C)(C)C)CCC4(C)C3CCC12C (stereo not given)	34%	-5.5%	4.7%	7.3%	-0.15%	-5.4%
CCCCOC(=O)C1CC2OC2CC1C(=O)OCCOCCOC(=O)C1CC2OC2CC1C(=O)OCCCC (stereo not given)	-18.3%	-6.45%	-14.4%	-39.9%	14.6%	-42.5%
COc1cc([N+](=O)[O-])ccc1P(=O)(O)O	2%	-5.65%	-1.4%	-4.35%	-9.95%	14.1%
COc1ccc(I)cc1	-1.85%	-15.8%	3.65%	-2.2%	-3.5%	2.35%
CCOC(=O)NN(C/C(Cl)=C/Cl)C/C(Cl)=C/Cl	-2%	-0.95%	0.4%	-46.8%	7.35%	-5.55%
O=C1NCC/C1=C\c1ccc(Cl)c(Cl)c1	9.4%	-12.4%	-10.3%	-17.6%	-7.7%	-13.5%
COc1cc2c(cc1OC)NC(C)=CC(C)=N2	-14.3%	5.1%	0.3%	25.2%	25.7%	15.9%
Nc1cc2c(cc1I)-c1ccccc1C2O (stereo not given)	1.65%	4.55%	-12.8%	-2.9%	11.2%	-8.75%
COc1cc(C)c2cc(C)cc(C)c2n1	3.4%	6.05%	1.65%	-17.9%	3.9%	7.85%
O=C(N=Nc1c(O)[nH]c2ccc(Br)cc12)c1ccco1	24.2%	28.8%	43.2%	14.7%	43.2%	43%
CCOC(=O)c1ccc(OC(=O)Nc2ccccc2)cc1	-2.2%	6%	1.15%	-12.4%	-2.8%	-28.1%

Structure (SMILES)	growth inhibition [1]	growth inhibition [2]	growth inhibition [3]	growth inhibition [4]	growth inhibition [5]	growth inhibition [6]
COC(=O)C(CCC1(C)OCCO1)=[N+]=[N-]	-7.05%	0.95%	-15.1%	2.85%	-19.1%	-16%
Nc1nc(Cl)cc(NCCCNc2cc(Cl)nc(N)n2)n1	-1.55%	6.55%	13.3%	1.15%	3.65%	4.35%
COC(=O)c1ccc(CSc2ccc(N)cc2)cc1	53.1%	36.2%	60.6%	40.1%	46.1%	68.5%
COc1ccc(/C=C2\Cc3ccccc3C2=O)cc1OC	-0.05%	-10.2%	-9.85%	8.25%	-25.4%	-1.5%
O=C(NC1CCCCC1Cl)C1CCCCC1 (stereo not given)	17.1%	18.6%	2.15%	5.4%	-6.7%	-14.8%
CC(O)C(O)C(O)C1OC1=O (stereo not given)	0.95%	-9.8%	0.75%	-43%	-8.9%	-1.05%
CCC(C(O)c1ccc(Cl)cc1)C(O)(C(F)(F)F)C(F)(F)F (stereo not given)	99.4% (active)	99.5% (active)	99.6% (active)	99.5% (active)	99.3% (active)	99.4% (active)
NC1=NC=N/C(=N\c2ccccn2)C1N (stereo not given)	-13.3%	-9.95%	-5.4%	-32.2%	-11.2%	-8.6%
Cc1ccc(Cl)cc1NC(=O)Oc1cc(C)c(Cl)c(C)c1	1%	8.2%	-4.1%	6.85%	25.7%	4.35%
N#Cc1ccc(OCCCCOc2ccc([N+](=O)[O-])cc2Cl)cc1	5.75%	-10.7%	-19.4%	-3.8%	4.65%	20%
CC(C)(C)CC(C(=O)O)[Si](C)(C)C (stereo not given)	-4.55%	7.1%	-1.65%	-1.25%	2.9%	-9.7%
Cc1c([N+](=O)[O-])ccc2c(NCCCN(C)C)ccnc12	-2.5%	-5.65%	-5.35%	-6.4%	-14.3%	-36.4%
O=Cc1c[nH]c2ccccc2c1=O	17.1%	0.9%	1.05%	3.55%	30.4%	10.9%
Cc1ccc(-c2cc(=O)c3cc(C)c(C)c(C(=O)O)c3o2)cc1[N+](=O)[O-]	-20.7%	-5.1%	-1.05%	12.2%	2%	31.1%
Cc1nnc2sc(Cl)nn12	26.9%	48.8%	48.1%	17.7%	12.9%	22.8%
Cc1nn(C(=O)CC(=O)Nc2ccccc2Cl)c(C)c1N=Nc1ccccc1Cl	-11.3%	1.8%	-29.1%	35.1%	-8.55%	-23.1%
COc1ccc(CN2C(=O)C(=O)N(C)C2=O)c2ccccc12	36.9%	4.65%	13.8%	18.1%	18.5%	23.6%
CC(O)(C#Cc1ccccc1)c1nc2ccccc2s1 (stereo not given)	1.2%	-5%	-4.95%	-7.65%	17.2%	4.35%
Cc1cc(C(=O)O)cc(C)c1N(C)Cc1cnc2nc(N)nc(N)c2n1	5.6%	-11.8%	0.25%	20.7%	17.4%	-5%
COc1cc(C(=O)Oc2c(C#N)sc3c2c(=O)n(-c2ccccc2)c(=S)n3-c2ccccc2)cc(OC)c1OC	22.8%	3.2%	12.1%	10.2%	21.9%	20.5%
